Laboratory results: the OligoGym collection

target: METRNL; assay: pooled miR-30 sensor sort-seq; sequence = guide strand; details: shRNA
Further: reference of the scale not given here.

Sequence | sensor-assay potency score (higher = more potent)
TCGAACGGCGAAGTCGCTGGTG | -0.372
TAGAGTCTGCTCACGCGCAGGT | 0.197
TGAAGCGTGGGGCACAGCCGAG | -1.51
TACATCCTCTGGAAGTCCTTGA | 0.329
TAACGATGAGAGCACCTGTTGG | -0.773
TTTTACAGCATTTCCAATCGGC | 0.396
TGGAAGTCCTTGAAGCGTGGGG | -0.538
TTAACGATGAGAGCACCTGTTG | -1.05
TACTGGAAGCCTGTGGTCCTCC | -0.709
TGAAGGACCTGATGCACACGGT | -0.842
TTAGTTTGCATTTTACAGCATT | -0.859
ATAGAGTCTGCTCACGCGCAGG | -1.52

target: METTL16; assay: as above; details: shRNA

Sequence | sensor-assay potency score (higher = more potent)
TTCTTTAAGAGCATCCATCAGG | -0.744
TTTGCTTACCTAATTCTGCTTC | 0.554
TTTCTCTAATTTTCTTCGCTTA | -0.889
TGTATTAACAGAACTAGGCGGA | 0.503
TTTAAGAGCATCCATCAGGAGT | -1.04
TTGTCCTTGTATCTATTTCTTG | -1.01
TTATCAAACACTTAAACAGGTA | -0.44
TTCTTCGCTTACTTGGTGGTGA | 0.819
TAACAAACTCTAATTCACCTCC | 0.296
TAAGGCATCGTCCACCTCCTTC | -0.93
TTAACGTTTATCAAACACTTAA | -1.21
TTCTTCTTTAAGAGCATCCATC | -1.07

target: METTL21C; assay: as above; details: shRNA

Sequence | sensor-assay potency score (higher = more potent)
TAAAAGATTGTATTGAAGGTTT | -0.706
TATCTTGTTGGATTCTTCTAGG | -0.565
ATCTGTAGGAACAAATTTCTGG | -0.452
TGTTGTGTCAAAAACTTGCTTG | 0.0873
TAACTCTCTATGGATTCCTGGA | -0.728
TAGATTAACCAGATAATCTTAA | -0.406
TTAGAAATTAGAAAGTTTCTGC | 0.573
TTCTTCTCAGCCTCTAACCAGC | -1.05
TGTAGGAACAAATTTCTGGAGG | -0.694
TTCCTGGATGACAATCTCCTTT | -0.999
TCATAGTCGGTGCTGAACCTGA | -0.238
TTAGATATTTAGATTAACCAGA | -0.625

target: METTL21D; assay: as above; details: shRNA

Sequence | sensor-assay potency score (higher = more potent)
TTTGTCTTCTTAGCAACTCATT | -1.33
TTAAACTCTGAAGACAAACTAA | -0.429
TTCGTTGTTCATAACAACATAT | -1.05
